This is an account of results in PubChem BioAssay (NCI).

Test systems include SR leukemia; RPMI-8226 leukemia; OVCAR-8 ovarian; OVCAR-5 ovarian; OVCAR-4 ovarian; SK-OV-3 ovarian; IGROV1 ovarian; OVCAR-3 ovarian; HS 578T breast; NCI/ADR-RES ovarian; T-47D breast; BT-549 breast; MDA-MB-435 melanoma; SW-620 colon; MCF7 breast; HCT-116 colon; HCC-2998 colon; KM12 colon.
What all share (assay): NCI-60 one-dose screen, 48 h (100 = growth as untreated, 0 = no growth, -100 = all killed)
Settings in all cases: 10 µM unless noted

This is part of a sample that, as a whole, favours compounds with a hit. Of some 83,000 tested, about 20% had one in any assay.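 Interpretation: 100, growth as untreated; towards 0, rising growth inhibition; 0, no net growth; 0 to -100, cell death. Compounds scoring below 10 were considered active.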 Values without a mark were called inactive. Activity calls are given as the source filed them.

In the case of `CC(=O)NC(C)(C)C(=O)N1CCC[C@H]1C(=O)NC(C)(C)C(=O)N[C@@H](C)C(=O)NC(C)(C)C(=O)N[C@@H](C)C(=O)N[C@@H](CCC(N)=O)C(=O)NC(C)(C)C(=O)N[C@H](C(=O)NC(C)(C)C(=O)NCC(=O)N[C@@H](CC(C)C)C(=O)NC(C)(C)C(=O)N1CCC[C@H]1C(=O)N[C@H](C(=O)NC(C)(C)C(=O)NC(C)(C)C(=O)N[C@@H](CCC(N)=O)C(=O)N[C@@H](CCC(N)=O)C(=O)N[C@H](CO)Cc1ccccc1)C(C)C)C(C)C`, the growth in the assay on SR leukemia is 83.9% [4.25 µM]; with RPMI-8226 leukemia, 1.4% [4.25 µM] (active); with OVCAR-8 ovarian, 71.8% [4.25 µM]; in the assay on OVCAR-5 ovarian, 108% [4.25 µM]; with OVCAR-4 ovarian, 42.7% [4.25 µM]; in the assay with SK-OV-3 ovarian, 74% [4.25 µM]. The growth in the assay on IGROV1 ovarian was 76.9% [4.25 µM]; in the assay with OVCAR-3 ovarian it was 59.2% [4.25 µM]; in the assay with HS 578T breast it was 82.8% [4.25 µM]; in the assay on NCI/ADR-RES ovarian, 99.5% [4.25 µM]; in the assay on T-47D breast, 55.7% [4.25 µM]; in the assay with BT-549 breast, 23.5% [4.25 µM]. The growth is 71% [4.25 µM] in the assay with MDA-MB-435 melanoma; 91% [4.25 µM] with SW-620 colon; 17% [4.25 µM] with MCF7 breast; 67.7% [4.25 µM] with HCT-116 colon; 70.3% [4.25 µM] in the assay with HCC-2998 colon; 98.2% [4.25 µM] in the assay with KM12 colon.
Turning to `Cc1ccc(NC(=O)c2ccc(CN3CCN(C)CC3)c(C(F)(F)F)c2)cc1Oc1ccc(-c2[nH]nc3ncnc(N)c23)cc1`, the growth is 2.87% (active) in the assay with SR leukemia; 18.1% in the assay on RPMI-8226 leukemia; 94.5% with OVCAR-8 ovarian; 95.3% in the assay with OVCAR-5 ovarian; 90.7% with OVCAR-4 ovarian; 97% in the assay with SK-OV-3 ovarian. Also, the growth in the assay on IGROV1 ovarian is 82.7%; in the assay on OVCAR-3 ovarian it was 113%; with HS 578T breast, 72.8%; with NCI/ADR-RES ovarian it was 52%; with T-47D breast it was 101%; with BT-549 breast it was 105%. Moreover, the growth is 71.5% in the assay with MDA-MB-435 melanoma; 24.3% in the assay on SW-620 colon; 54% with MCF7 breast; 8.72% (active) in the assay with HCT-116 colon; 111% with HCC-2998 colon; 17.7% with KM12 colon.
Consider `Nc1ccc(-c2nnc(SCc3ccc(O)c4ncccc34)n2-c2ccccc2)cc1`, for which the growth was 36.5% with SR leukemia; 11.6% with RPMI-8226 leukemia; 12.5% in the assay on OVCAR-8 ovarian; 34.4% in the assay on OVCAR-5 ovarian; 12.4% in the assay with OVCAR-4 ovarian; 8.19% (active) in the assay on SK-OV-3 ovarian. Moreover, the growth with IGROV1 ovarian was 14.3%; in the assay with OVCAR-3 ovarian, 19.2%; with HS 578T breast, 5.08% (active); in the assay on NCI/ADR-RES ovarian it was 45.2%; in the assay on T-47D breast, 15.2%; in the assay on BT-549 breast, 18.5%. For the same molecule, the growth in the assay on MDA-MB-435 melanoma is 14.8%; with SW-620 colon, 19.2%; with MCF7 breast, 5.58% (active); in the assay with HCT-116 colon it was 8.87% (active); in the assay with HCC-2998 colon it was 29.1%; with KM12 colon, 17.8%.
For the molecule `Cn1c(SC(C(=O)Nc2ccc(F)cc2)c2ccccc2)nc2ccccc2c1=O` (stereo unspecified), the growth with SR leukemia is 96.9%; with RPMI-8226 leukemia, 98.4%; in the assay on OVCAR-8 ovarian it was 99.7%; in the assay with OVCAR-5 ovarian, 111%; in the assay with OVCAR-4 ovarian it was 102%; with SK-OV-3 ovarian, 109%. The growth in the assay on IGROV1 ovarian was 102%; with OVCAR-3 ovarian it was 114%; with HS 578T breast it was 98.8%; in the assay with NCI/ADR-RES ovarian it was 109%; in the assay with T-47D breast, 96%; in the assay with BT-549 breast it was 102%. Further, the growth is 101% in the assay on MDA-MB-435 melanoma; 105% with SW-620 colon; 90.9% in the assay on MCF7 breast; 95.3% with HCT-116 colon; 98.3% with HCC-2998 colon; 112% with KM12 colon.
As for `O=C(CSc1nnc(-c2ccc(Cl)cc2)n1-c1ccccc1)Nc1ccc(F)cc1`, the growth is 76.4% in the assay on SR leukemia; 89.5% with RPMI-8226 leukemia; 74% in the assay on OVCAR-8 ovarian; 97.4% with OVCAR-5 ovarian; 98.3% in the assay with OVCAR-4 ovarian; 83.8% in the assay on SK-OV-3 ovarian. The growth with IGROV1 ovarian was 95.1%; with OVCAR-3 ovarian it was 87.7%; in the assay with HS 578T breast, 61.4%; with NCI/ADR-RES ovarian, 77.9%; with T-47D breast, 80.4%; in the assay on BT-549 breast it was 93.2%. Besides, the growth was 92.9% in the assay on MDA-MB-435 melanoma; 82.3% in the assay on SW-620 colon; 81.6% in the assay with MCF7 breast; 46% with HCT-116 colon; 100% in the assay with HCC-2998 colon; 82.4% in the assay with KM12 colon.
As to `CCC(C)[C@H]1OC(=O)[C@H](C(C)C)N(C)C(=O)[C@@H](C(C)C)OC(=O)[C@H](C(C)C)N(C)C(=O)[C@@H](C(C)CC)OC(=O)[C@H](C(C)C)N(C)C1=O` (stereo partly specified), the growth was 7.44% (active) in the assay with SR leukemia; -19.5% (active) in the assay with RPMI-8226 leukemia; 11.6% in the assay with OVCAR-8 ovarian; 13.4% with OVCAR-5 ovarian; 10.5% in the assay on OVCAR-4 ovarian; -15.3% (active) in the assay on SK-OV-3 ovarian. Also, the growth is 25.8% in the assay with IGROV1 ovarian; 18.3% with OVCAR-3 ovarian; 32.9% in the assay on HS 578T breast; 2.47% (active) in the assay on NCI/ADR-RES ovarian; 3.65% (active) with T-47D breast; 0.725% (active) in the assay on BT-549 breast. The growth in the assay on MDA-MB-435 melanoma is 16.1%; in the assay with SW-620 colon, 17.3%; in the assay with MCF7 breast it was 8.27% (active); in the assay on HCT-116 colon, 8.58% (active); in the assay on HCC-2998 colon it was 23.4%; in the assay with KM12 colon it was 15.7%.
For `O=C(Nc1cc(Cl)cc(Cl)c1)Nc1nc2ccc([N+](=O)[O-])cc2s1`, the growth in the assay on SR leukemia was -0.61% (active); in the assay on RPMI-8226 leukemia, -23.8% (active); in the assay with OVCAR-8 ovarian, 8.77% (active); with OVCAR-5 ovarian it was 24%; in the assay on OVCAR-4 ovarian it was 10%; with SK-OV-3 ovarian, -2.86% (active). The growth in the assay with IGROV1 ovarian is 21.1%; in the assay on OVCAR-3 ovarian, 13.8%; in the assay with HS 578T breast it was -6.91% (active); in the assay on NCI/ADR-RES ovarian it was 2.26% (active); with T-47D breast it was -13.4% (active); in the assay on BT-549 breast it was -24% (active). In addition, the growth in the assay on MDA-MB-435 melanoma was -6.04% (active); in the assay on SW-620 colon it was 8.7% (active); in the assay with MCF7 breast, 2.98% (active); with HCT-116 colon, 0.0425% (active); with HCC-2998 colon it was 3.91% (active); in the assay with KM12 colon, 3.63% (active).
